# Measurements published in PubChem BioAssay.
# Where “and” joins values, the source holds several entries; their conditions need not be identical. Equal entries are not always repeated. Calls of active or inactive are those of the source. Rule as the data show it, unless noted: active = inhibition above about 80%; inactive = the rest.
# How the values were obtained:
# [1] = ovarian cancer cell viability with rucaparib, profiling panel, oncology-focused library, rucaparib conditional (AID 1508598;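 active = normalized viability below 100% at a tested concentration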); details: patient-derived ovarian cancer cells, CellTiter-Glo viability, 144 h, at 5 µM, stronger effect = lower value
# [2] = biological target: NAD(+) hydrolase SARM1 (Homo sapiens) (UniProt Q6SZW1); assay: SARM1 TIR NADase inhibitors, cell lysate, NAD-Glo luminescence (AID 1508614;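 active = compound whose remaining NAD level is above about 45 nM, limit read from the data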;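 also: higher remaining NAD means stronger inhibition of SARM1 NADase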); details: SAM-TIR HEK293T lysate NADase, at 1 µM, stronger effect = higher value
# NAD(+) hydrolase SARM1 (Homo sapiens), sequence (Q6SZW1 whole entry, looked up): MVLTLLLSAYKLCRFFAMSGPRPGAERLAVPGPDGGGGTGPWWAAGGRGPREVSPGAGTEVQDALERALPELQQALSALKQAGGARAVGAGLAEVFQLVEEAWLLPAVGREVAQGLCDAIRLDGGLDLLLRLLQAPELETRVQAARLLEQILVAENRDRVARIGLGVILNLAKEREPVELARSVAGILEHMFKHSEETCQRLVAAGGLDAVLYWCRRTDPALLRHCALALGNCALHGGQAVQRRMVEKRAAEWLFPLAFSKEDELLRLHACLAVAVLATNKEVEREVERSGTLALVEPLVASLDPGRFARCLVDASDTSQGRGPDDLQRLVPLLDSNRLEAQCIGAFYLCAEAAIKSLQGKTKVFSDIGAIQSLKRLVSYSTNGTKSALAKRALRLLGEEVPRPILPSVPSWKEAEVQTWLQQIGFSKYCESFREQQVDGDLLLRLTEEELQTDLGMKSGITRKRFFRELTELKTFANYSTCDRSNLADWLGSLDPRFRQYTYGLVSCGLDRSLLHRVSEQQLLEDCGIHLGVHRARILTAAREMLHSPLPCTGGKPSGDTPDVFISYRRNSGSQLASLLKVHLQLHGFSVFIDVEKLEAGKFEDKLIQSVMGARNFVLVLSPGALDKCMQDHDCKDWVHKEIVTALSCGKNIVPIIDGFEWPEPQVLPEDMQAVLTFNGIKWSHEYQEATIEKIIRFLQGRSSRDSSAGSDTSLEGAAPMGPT
# [3] = viability rescue of complex I mutant cybrids, primary screen, cell-based, galactose medium, ATP luminescence (AID 1645843;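 active = z-score of at least 1.8 in each of two replicates, scored against plate mean and spread of sample wells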;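 also: positive z means more ATP and so rescue of galactose-driven cybrid death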); details: complex I mutant cybrid cells, 72 h, stronger effect = higher value
# [4] = LFS_MB_P medulloblastoma growth inhibition, cell-based, chromothripsis tumors, cisplatin or BGB combos (AID 1671449); details: LFS_MB_P medulloblastoma cells;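 also: cells exposed for 96 hours; 0% = vehicle DMSO and 100% = killing by high DMSO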
# [5] = HDN33 neuroblastoma growth inhibition, cell-based, chromothripsis tumors, cisplatin or BGB combos (AID 1671450); details: HDN33 neuroblastoma cells, stronger effect = higher value;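 also: cells exposed to compound for four days; 0% = vehicle DMSO and 100% = cell killing by high DMSO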
# [6] = ICB984 medulloblastoma cell growth inhibition, synergistic combos for chromothripsis tumors, cisplatin or BGB combos (AID 1671451; call rule not given here;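 also: cells exposed for 96 hours before readout; 0% = vehicle DMSO and 100% = killing by high DMSO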); details: ICB984 medulloblastoma cells, drug combinations, stronger effect = higher value
# [7] = LFS_MB_1R medulloblastoma cell growth inhibition, synergistic combos for chromothripsis tumors, cisplatin or BGB combos (AID 1671452); details: LFS_MB_1R medulloblastoma cells, stronger effect = higher value;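 also: cells exposed for 96 hours before readout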
# [8] = HTB85 osteosarcoma cell growth inhibition, synergistic combos for chromothripsis tumors, BGB or cisplatin IC20 combos (AID 1671453); details: HTB85 osteosarcoma cells, drug combinations, stronger effect = higher value;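 also: cells exposed for 96 hours before readout; 0% = vehicle DMSO and 100% = high DMSO killing control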
# [9] = CRL2098 osteosarcoma cell growth inhibition, synergistic combos for chromothripsis tumors, BGB or cisplatin IC20 combos (AID 1671454); details: CRL2098 osteosarcoma cells, drug combinations, stronger effect = higher value;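 also: cells exposed for 96 h before readout; 0% = vehicle DMSO and 100% = killing by high DMSO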
# [10] = HD-MB03 medulloblastoma cell growth inhibition, synergistic combos for chromothripsis tumors, BGB or cisplatin IC20 combos (AID 1671455; in the data active = inhibition above about 83%;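 also: 0% = vehicle DMSO and 100% = high DMSO as cytotoxic control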); details: HD-MB03 medulloblastoma cells, stronger effect = higher value
# [11] = measured here: combination with BGB IC40, at 0.05 µM
structure (smiles),measurement,setting,value
O=NN(CCCl)C(=O)NC1CCCCC1,viability,"[1]; OCI-C5x cells, without rucaparib",124% (inactive)
same,viability,"[1]; OCI-P5x cells, with rucaparib 20 µM, 100% = cells with rucaparib alone",97.4% (active)
same,viability,"[1]; OCI-P5x cells, without rucaparib",125% (inactive)
same,remaining NAD,[2],10 nM (inactive)
same,z-score,[3],-0.495 (inactive)
same,inhibition,"[4]; at 0.5 µM, stronger effect = higher value",-24.1% (inactive) and -26.9% (inactive)
same,inhibition,"[4]; measured here: combination with BGB IC20, at 0.005 µM",-12.9% and -1.3%
same,inhibition,"[4]; measured here: combination with BGB IC40, at 0.005 µM",-38% and -34.1%
same,inhibition,[4]; [11],-45.8% and -16.7%
same,inhibition,"[4]; measured here: combination with cisplatin, at 0.5 µM, stronger effect = higher value",-40% and -38.1%
same,inhibition,"[4]; measured here: combination with cisplatin, at 5 µM, stronger effect = higher value",-6.56% and -25.7%
same,inhibition,"[5]; BGB combo, at 5 µM",-29.5% and -15.3%
same,inhibition,[5]; at 0.5 µM,-27.8% (inactive) and -8.82% (inactive)
same,inhibition,"[5]; cisplatin combo, at 5 µM",-16% and 13.3%
same,inhibition,"[5]; measured here: with BGB IC20 combination, at 0.5 µM",-31.2% and -14.7%
same,inhibition,"[5]; measured here: with cisplatin IC20 combination, at 0.5 µM",-22.8% and -17.6%
same,inhibition,"[5]; single agent, at 5 µM",-25.6% and 2.38%
same,inhibition,"[6]; BGB IC20 combo, at 0.005 µM",-12.5% and 2.61%
same,inhibition,"[6]; BGB IC40 combo, at 0.005 µM",-25.1% and -35.2%
same,inhibition,"[6]; BGB IC40 combo, at 0.05 µM",-15.4% and -60.7%
same,inhibition,[6]; at 0.5 µM,-38.4% (inactive) and -29.6% (inactive)
same,inhibition,"[6]; cisplatin combo, at 0.05 µM",-18.7% and -67%
same,inhibition,"[6]; cisplatin combo, at 0.5 µM",-33.8% and -42.1%
same,inhibition,"[6]; cisplatin combo, at 5 µM",-56.7% and -19.2%
same,inhibition,"[6]; measured here: 5 uM single agent, at 5 µM",-34.3% and -15.2%
same,inhibition,[7]; at 0.5 µM,-15.1% (inactive) and -17.6% (inactive)
same,inhibition,[7]; [11],-47.7% and -29.7%
same,inhibition,"[7]; measured here: combination with cisplatin, at 0.5 µM",-17.2% and -26.3%
same,inhibition,"[7]; measured here: combination with cisplatin, at 5 µM",-19.8% and 0.28%
same,inhibition,[8]; at 0.5 µM,-14.3% (inactive) and -7.5% (inactive)
same,inhibition,"[8]; measured here: with BGB IC20, at 0.5 µM",-27% and -24%
same,inhibition,"[8]; measured here: with BGB IC20, at 5 µM",-2.92% and -20.1%
same,inhibition,"[8]; measured here: with cisplatin IC20, at 0.5 µM",-13.8% and 2.41%
same,inhibition,"[8]; measured here: with cisplatin IC20, at 5 µM",-45.5% and 7.57%
same,inhibition,"[8]; single agent, at 5 µM",-16.4% and -4.13%
same,inhibition,[9]; at 0.5 µM,-30.9% (inactive) and -17.1% (inactive)
same,inhibition,"[9]; measured here: combination with BGB at IC20, at 0.5 µM",-24.6% and 7.17%
same,inhibition,"[9]; measured here: combination with cisplatin at IC20, at 0.5 µM",-72.6% and -17.3%
same,inhibition,[10]; at 0.5 µM,-11.2% (inactive) and -8.17% (inactive)
same,inhibition,"[10]; measured here: combo with BGB at IC20, at 0.5 µM",-11.5% and -2.92%
same,inhibition,"[10]; measured here: combo with cisplatin at IC20, at 0.5 µM",-6.91% and -12.4%
